Results on 40 molecules are retold here after PubChem BioAssay (NCATS).

Values joined by “and” are separate entries in the source; they are usually repeats but may differ in a detail not shown here. Identical values can stand only once. Values without a mark were called inactive. The call rests on the fitted dose curve.
Potency means the concentration at half of the fitted maximal effect.

Glucocorticoid receptor (Homo sapiens), sequence (P04150 whole entry, looked up): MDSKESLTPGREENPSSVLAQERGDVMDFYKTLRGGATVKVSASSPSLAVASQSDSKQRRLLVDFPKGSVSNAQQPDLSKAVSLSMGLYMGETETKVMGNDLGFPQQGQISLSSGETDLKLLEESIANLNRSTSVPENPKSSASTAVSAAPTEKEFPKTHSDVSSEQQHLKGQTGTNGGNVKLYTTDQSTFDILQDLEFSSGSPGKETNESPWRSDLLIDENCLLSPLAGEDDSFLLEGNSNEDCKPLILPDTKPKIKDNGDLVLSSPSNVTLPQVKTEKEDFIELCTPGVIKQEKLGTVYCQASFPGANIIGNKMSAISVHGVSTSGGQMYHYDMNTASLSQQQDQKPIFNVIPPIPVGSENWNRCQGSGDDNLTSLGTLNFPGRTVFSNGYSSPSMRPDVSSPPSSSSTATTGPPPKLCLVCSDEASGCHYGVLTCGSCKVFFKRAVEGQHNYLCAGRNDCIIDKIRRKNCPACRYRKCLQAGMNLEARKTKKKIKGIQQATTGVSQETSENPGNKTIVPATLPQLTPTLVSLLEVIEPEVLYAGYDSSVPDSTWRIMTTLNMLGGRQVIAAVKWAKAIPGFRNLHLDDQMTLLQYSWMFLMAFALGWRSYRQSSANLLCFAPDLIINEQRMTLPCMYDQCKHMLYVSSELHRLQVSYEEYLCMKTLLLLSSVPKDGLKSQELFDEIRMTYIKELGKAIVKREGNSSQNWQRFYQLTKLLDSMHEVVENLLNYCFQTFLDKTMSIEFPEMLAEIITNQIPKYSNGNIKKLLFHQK

The experiment has as its target Glucocorticoid receptor (Homo sapiens) (UniProt P04150). In words: GR-EFC Redistribution (AID 451). The following applies: CHO-K1 GR-EFC translocation, beta-gal luminescence, 2 h. The text has this: NIH Molecular Libraries Screening Centers Network [MLSCN]
NIH Chemical Genomics Center [NCGC]
The glucocorticoid receptor (GR) is a cytoplasmic receptor that belongs to the nuclear receptor family of ligand-dependent transcription factors. Upon glucocorticoid binding to its receptor, the glucocorticoid-GR complex translocates into the nucleus, where it binds as a dimer to specific DNA sequences (glucocorticoid response elements), enhancing or suppressing transcription of a wide variety of glucocorticoid-responsive genes. In addition to their important roles in normal physiology and metabolism, glucocorticoids are administered exogenously as treatments for a wide variety of allergic, autoimmune, and neoplastic conditions. Identification of compounds that modulate aspects of GR signalling would be useful in dissecting glucocorticoid response pathways as well as developing GR modulators with more targeted clinical effects.
Traditionally, GR modulators have been identified using receptor binding or direct transactivation assays. However, assays for glucocorticoid-dependent nuclear translocation can also be used to screen for compounds affecting GR signaling.
Immunocytochemical staining has been used to assay for GR translocation, but is not suitable for high throughout screening due to the multiple reagent addition and wash steps required. Recently, a novel cell-based GR assay in Enzyme Fragment Complementation (EFC) format was developed by DiscoveRx (Fremont, CA). The assay uses EFC of b-galactosidase (b-gal) as an indicator of GR-translocation in engineered CHO-K1 biosensor cells. The enzyme acceptor (EA) fragment of b-gal resides in the nucleus , as designed through the use of a proprietary set of sequence additions and modifications. The small peptide enzyme donor (ED) fragment of b-gal is fused directly to the C-terminus of GR, and is localized in the cytoplasm is the absence of receptor signaling. Upon binding to a GR ligand, the complex translocates to the nucleus, where intact enzyme activity is restored by complementation and b-gal activity is detected. We optimized this GR-EFC assay in homogenous 1536-well plate assay format for high throughput screening.
NCGC Assay Protocol Summary:
CHO-K1 cells stably expressing NLS-enzyme acceptor fragment (EA) of b-gal and GR-enzyme donor (ED) fragment of b-gal were maintained in F12 medium (Invitrogen, Carlsbad, CA) at 37 Celsius degrees under a humidified atmosphere containing 5% CO2 and 95% air. The medium contained 10% FBS, 2 mM L-glutamine, 50 U/ml penicillin 50 ug/ml streptomycin, and 250 ug/ml hygromycin and 500 ug/ml G418 (Invitrogen).
GR-translocation was measured beta-gal enzyme activity using the PathHunter Detection Kit containing cell membrane permeablizing reagent and beta-gal substrate (DiscoveRx, Fremont, CA). All compounds were screened as titrations from 0.6 nM to 46 uM final concentration. The assay was performed in 1536-well format as follows:
5 uL cell suspension (1,000 cells)/well
Incubation at 37 Celsius degrees for two hours
1.25 uL 1X detection buffer from the kit supplied by DiscoveRx
Incubation at room temperature for one hour
Read plate in luminescence mode in ViewLux plate reader (PerkinElmer)
Keywords: NIH Roadmap, MLSCN, MLI, MLSMR, GR-EFC, GREFC, qHTS, NCGC
Regarding `O=C(O)c1cc2cc(Cc3cccnc3)ccc2o1`, the Potency was over 46 µM.

Turning to `CN(C)CCCOc1nn(Cc2ccccc2)c2ccccc12`, the Potency was over 20.6 µM. Consider `C[C@H]1[C@H](NC(=O)/C(=N/OC(C)(C)C(=O)O)c2csc(N)n2)C(=O)N1S(=O)(=O)O` (stereo in doubt), for which the Potency was over 20.6 µM. As for `CN(C)CC/C=C1\c2ccccc2Sc2ccc(Cl)cc21`, the Potency was > 20.6 µM and > 9.22 µM.

As for `CC(=O)c1ccc2c(c1)N(CCCN1CCC(CCO)CC1)c1ccccc1S2`, the Potency is over 20.6 µM. As for `CCCCCCC[N+](CC)(CC)CCCCc1ccc(Cl)cc1`, the figure is over 20.6 µM; as for `Nc1cc(Cl)c(NC2=NCCN2)c(Cl)c1`, over 46 µM. The value for `C[C@@H]1C(=O)NC2=Nc3cccc(Cl)c3CN21` was over 46 µM.

Consider `O=C(CCCN1CCC(O)(c2ccc(Br)cc2)CC1)c1ccc(F)cc1`, for which the Potency was over 20.6 µM. As for `CCCCOc1cc(C(=O)NCCN(CC)CC)c2ccccc2n1`, the figure is over 20.6 µM; as for `N[C@@H](Cc1cnc[nH]1)C(=O)O`, over 46 µM. With `CCN(CC)C(=O)N1CCN(C)CC1`, the Potency was over 20.6 µM. On to `Cc1ccnc(NS(=O)(=O)c2ccc(N)cc2)n1`, for which the Potency was over 20.6 µM. On to `CC(C)COC(=O)OCN1C(=O)CN(CCN2CC(=O)N(COC(=O)OCC(C)C)C(=O)C2)CC1=O`, for which the Potency is over 46 µM. Take `Oc1cc(O)c2c(c1)O[C@H](c1ccc(O)c(O)c1)[C@H](O)C2`: the Potency is > 46 µM and > 20.6 µM. Consider `CN1CCN(C(c2ccccc2)c2ccccc2)CC1`, for which the Potency is over 20.6 µM. Regarding `C[C@H](O)C(=O)Nc1c(I)c(C(=O)NC(CO)CO)c(I)c(C(=O)NC(CO)CO)c1I`, the Potency is over 20.6 µM. The value for `CNCCC=C1c2ccccc2CCc2ccccc21` was > 46 µM and > 20.6 µM and > 9.22 µM; that for `C=C(CC)C(=O)c1ccc(OCC(=O)O)c(Cl)c1Cl` was over 20.6 µM; that for `C[N+]1(CCCCC[N+]2(C)CCCC2)CCCC1` was > 46 µM and > 20.6 µM. The value for `Nc1nc2ncc(CNc3ccc(C(=O)N[C@@H](CCC(=O)O)C(=O)O)cc3)nc2c(=O)[nH]1` was over 20.6 µM; that for `Oc1ccc(Cl)cc1Sc1cc(Cl)ccc1O` was over 9.22 µM; that for `CCn1cc(C(=O)O)c(=O)c2cnc(N3CCCC3)nc21` was over 20.6 µM. For `O=C1c2ccccc2C(=O)C1c1ccccc1`, the Potency is over 20.6 µM. The value for `CCOC(=O)n1ccn(C)c1=S` was over 20.6 µM. The value for `NC(=NCCCCCCN=C(N)/N=C(\N)Nc1ccc(Cl)cc1)/N=C(\N)Nc1ccc(Cl)cc1` was over 20.6 µM; that for `O=C(OCCOCCO)c1ccccc1Nc1cccc(C(F)(F)F)c1` was over 20.6 µM; that for `CN=C(NC#N)NCCSCc1csc(N=C(N)N)n1` was over 46 µM. As for `CC(C)(Oc1ccc(Cl)cc1)C(=O)O`, the figure is > 20.6 µM and > 46 µM. For the molecule `CC(C)(C(=O)c1cccnc1)c1cccnc1`, the Potency is over 20.6 µM. As for `CN1CCC(=C2c3ccccc3Sc3ccccc32)CC1`, the figure is over 20.6 µM; as for `CCCCCCCCCCCCCCCC[N+](C)(C)CCN(Cc1ccc(OC)cc1)c1ncccn1`, over 20.6 µM; as for `Oc1c(I)cc(Cl)c2cccnc12`, over 20.6 µM. The value for `COc1c2occc2c(OC)c2c(=O)cc(C)oc12` was over 20.6 µM. The value for `CCOc1ccc(Cc2nccc3cc(OCC)c(OCC)cc23)cc1OCC` was over 20.6 µM; that for `NCCc1ccn[nH]1` was over 20.6 µM; that for `CCCCOc1ccc(C(=O)CCN2CCCCC2)cc1` was over 20.6 µM. For the molecule `C[C@@H](CN(C)C)CN1c2ccccc2Sc2ccccc21`, the Potency is over 20.6 µM.

Turning to `Cc1c(N(C)CS(=O)(=O)O)c(=O)n(-c2ccccc2)n1C`, the Potency was over 20.6 µM.

As to `CN(C(=O)CN(CCO)CC(=O)N(C)C(C)(C)Cc1ccccc1)C(C)(C)Cc1ccccc1`, the Potency was over 20.6 µM.
